# Experimental data as given in the supplement of paper PMC12067093, “Discovery and optimisation of a covalent ligand for TRIM25 and its application to targeted protein ubiquitination” (Chemical Science, 2025).
# Of roughly 21,000 targets only a part is listed; those with the largest changes were picked by preference.
# Compound: Cc1cc(ccc1-c1ccccc1)C(=O)N1CCCN(CC1)C(=O)CCl [compound 10]
# Experiment: probe-labelled cysteine peptide fold change vs DMSO (competition) (log2 fold change); higher = less target engagement (more negative = stronger competition)
# Settings: 10 µM; THP-1; incubation time: 4 h
# 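Also: competitive profiling in live THP-1 cells: cysteine peptides tagged with an iodoacetamide desthiobiotin (IA-DTB) probe, intensity after compound treatment relative to DMSO-treated cells.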
# UniProt P55265, sequence (P55265 whole entry, looked up): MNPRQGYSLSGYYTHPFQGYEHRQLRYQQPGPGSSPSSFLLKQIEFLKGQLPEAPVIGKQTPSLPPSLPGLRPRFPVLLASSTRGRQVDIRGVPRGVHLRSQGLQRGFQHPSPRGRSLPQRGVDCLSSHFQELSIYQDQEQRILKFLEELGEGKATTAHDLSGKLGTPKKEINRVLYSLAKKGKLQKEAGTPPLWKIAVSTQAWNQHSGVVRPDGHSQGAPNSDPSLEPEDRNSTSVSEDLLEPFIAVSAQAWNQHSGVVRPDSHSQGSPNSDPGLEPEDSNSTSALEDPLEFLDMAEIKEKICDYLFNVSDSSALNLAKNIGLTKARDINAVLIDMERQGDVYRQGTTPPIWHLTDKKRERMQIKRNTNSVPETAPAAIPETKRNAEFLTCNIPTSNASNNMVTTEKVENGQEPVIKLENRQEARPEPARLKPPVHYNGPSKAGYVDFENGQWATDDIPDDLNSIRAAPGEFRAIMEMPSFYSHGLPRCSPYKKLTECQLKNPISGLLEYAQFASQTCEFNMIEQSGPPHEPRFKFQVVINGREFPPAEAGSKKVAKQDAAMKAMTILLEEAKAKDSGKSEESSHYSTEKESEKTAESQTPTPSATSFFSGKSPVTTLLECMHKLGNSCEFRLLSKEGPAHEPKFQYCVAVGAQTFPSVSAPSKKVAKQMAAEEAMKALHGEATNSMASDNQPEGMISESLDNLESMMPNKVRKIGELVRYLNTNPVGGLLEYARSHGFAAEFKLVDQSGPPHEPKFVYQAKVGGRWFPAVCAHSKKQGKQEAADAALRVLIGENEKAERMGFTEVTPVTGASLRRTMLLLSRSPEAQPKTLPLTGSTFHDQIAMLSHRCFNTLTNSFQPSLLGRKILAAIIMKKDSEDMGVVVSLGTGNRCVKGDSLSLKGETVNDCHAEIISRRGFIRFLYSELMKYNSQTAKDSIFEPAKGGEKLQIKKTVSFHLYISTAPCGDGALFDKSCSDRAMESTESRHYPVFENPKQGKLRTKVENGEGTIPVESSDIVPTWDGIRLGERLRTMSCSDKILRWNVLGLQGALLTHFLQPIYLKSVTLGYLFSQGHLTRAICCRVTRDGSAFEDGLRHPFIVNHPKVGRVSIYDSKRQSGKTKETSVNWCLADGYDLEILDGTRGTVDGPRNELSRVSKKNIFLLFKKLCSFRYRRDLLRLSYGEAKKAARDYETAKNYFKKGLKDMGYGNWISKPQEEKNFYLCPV
# UniProt P13716, sequence (P13716 whole entry, looked up): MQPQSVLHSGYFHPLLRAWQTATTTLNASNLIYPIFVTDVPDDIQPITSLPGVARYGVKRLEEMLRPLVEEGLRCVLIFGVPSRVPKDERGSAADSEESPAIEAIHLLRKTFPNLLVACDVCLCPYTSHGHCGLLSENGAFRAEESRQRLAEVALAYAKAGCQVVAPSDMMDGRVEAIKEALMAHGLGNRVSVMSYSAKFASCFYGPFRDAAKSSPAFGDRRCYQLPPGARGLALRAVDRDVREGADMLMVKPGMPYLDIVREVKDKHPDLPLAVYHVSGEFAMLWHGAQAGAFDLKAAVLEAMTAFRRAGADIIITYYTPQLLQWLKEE
# UniProt Q13315, sequence (Q13315 whole entry, looked up): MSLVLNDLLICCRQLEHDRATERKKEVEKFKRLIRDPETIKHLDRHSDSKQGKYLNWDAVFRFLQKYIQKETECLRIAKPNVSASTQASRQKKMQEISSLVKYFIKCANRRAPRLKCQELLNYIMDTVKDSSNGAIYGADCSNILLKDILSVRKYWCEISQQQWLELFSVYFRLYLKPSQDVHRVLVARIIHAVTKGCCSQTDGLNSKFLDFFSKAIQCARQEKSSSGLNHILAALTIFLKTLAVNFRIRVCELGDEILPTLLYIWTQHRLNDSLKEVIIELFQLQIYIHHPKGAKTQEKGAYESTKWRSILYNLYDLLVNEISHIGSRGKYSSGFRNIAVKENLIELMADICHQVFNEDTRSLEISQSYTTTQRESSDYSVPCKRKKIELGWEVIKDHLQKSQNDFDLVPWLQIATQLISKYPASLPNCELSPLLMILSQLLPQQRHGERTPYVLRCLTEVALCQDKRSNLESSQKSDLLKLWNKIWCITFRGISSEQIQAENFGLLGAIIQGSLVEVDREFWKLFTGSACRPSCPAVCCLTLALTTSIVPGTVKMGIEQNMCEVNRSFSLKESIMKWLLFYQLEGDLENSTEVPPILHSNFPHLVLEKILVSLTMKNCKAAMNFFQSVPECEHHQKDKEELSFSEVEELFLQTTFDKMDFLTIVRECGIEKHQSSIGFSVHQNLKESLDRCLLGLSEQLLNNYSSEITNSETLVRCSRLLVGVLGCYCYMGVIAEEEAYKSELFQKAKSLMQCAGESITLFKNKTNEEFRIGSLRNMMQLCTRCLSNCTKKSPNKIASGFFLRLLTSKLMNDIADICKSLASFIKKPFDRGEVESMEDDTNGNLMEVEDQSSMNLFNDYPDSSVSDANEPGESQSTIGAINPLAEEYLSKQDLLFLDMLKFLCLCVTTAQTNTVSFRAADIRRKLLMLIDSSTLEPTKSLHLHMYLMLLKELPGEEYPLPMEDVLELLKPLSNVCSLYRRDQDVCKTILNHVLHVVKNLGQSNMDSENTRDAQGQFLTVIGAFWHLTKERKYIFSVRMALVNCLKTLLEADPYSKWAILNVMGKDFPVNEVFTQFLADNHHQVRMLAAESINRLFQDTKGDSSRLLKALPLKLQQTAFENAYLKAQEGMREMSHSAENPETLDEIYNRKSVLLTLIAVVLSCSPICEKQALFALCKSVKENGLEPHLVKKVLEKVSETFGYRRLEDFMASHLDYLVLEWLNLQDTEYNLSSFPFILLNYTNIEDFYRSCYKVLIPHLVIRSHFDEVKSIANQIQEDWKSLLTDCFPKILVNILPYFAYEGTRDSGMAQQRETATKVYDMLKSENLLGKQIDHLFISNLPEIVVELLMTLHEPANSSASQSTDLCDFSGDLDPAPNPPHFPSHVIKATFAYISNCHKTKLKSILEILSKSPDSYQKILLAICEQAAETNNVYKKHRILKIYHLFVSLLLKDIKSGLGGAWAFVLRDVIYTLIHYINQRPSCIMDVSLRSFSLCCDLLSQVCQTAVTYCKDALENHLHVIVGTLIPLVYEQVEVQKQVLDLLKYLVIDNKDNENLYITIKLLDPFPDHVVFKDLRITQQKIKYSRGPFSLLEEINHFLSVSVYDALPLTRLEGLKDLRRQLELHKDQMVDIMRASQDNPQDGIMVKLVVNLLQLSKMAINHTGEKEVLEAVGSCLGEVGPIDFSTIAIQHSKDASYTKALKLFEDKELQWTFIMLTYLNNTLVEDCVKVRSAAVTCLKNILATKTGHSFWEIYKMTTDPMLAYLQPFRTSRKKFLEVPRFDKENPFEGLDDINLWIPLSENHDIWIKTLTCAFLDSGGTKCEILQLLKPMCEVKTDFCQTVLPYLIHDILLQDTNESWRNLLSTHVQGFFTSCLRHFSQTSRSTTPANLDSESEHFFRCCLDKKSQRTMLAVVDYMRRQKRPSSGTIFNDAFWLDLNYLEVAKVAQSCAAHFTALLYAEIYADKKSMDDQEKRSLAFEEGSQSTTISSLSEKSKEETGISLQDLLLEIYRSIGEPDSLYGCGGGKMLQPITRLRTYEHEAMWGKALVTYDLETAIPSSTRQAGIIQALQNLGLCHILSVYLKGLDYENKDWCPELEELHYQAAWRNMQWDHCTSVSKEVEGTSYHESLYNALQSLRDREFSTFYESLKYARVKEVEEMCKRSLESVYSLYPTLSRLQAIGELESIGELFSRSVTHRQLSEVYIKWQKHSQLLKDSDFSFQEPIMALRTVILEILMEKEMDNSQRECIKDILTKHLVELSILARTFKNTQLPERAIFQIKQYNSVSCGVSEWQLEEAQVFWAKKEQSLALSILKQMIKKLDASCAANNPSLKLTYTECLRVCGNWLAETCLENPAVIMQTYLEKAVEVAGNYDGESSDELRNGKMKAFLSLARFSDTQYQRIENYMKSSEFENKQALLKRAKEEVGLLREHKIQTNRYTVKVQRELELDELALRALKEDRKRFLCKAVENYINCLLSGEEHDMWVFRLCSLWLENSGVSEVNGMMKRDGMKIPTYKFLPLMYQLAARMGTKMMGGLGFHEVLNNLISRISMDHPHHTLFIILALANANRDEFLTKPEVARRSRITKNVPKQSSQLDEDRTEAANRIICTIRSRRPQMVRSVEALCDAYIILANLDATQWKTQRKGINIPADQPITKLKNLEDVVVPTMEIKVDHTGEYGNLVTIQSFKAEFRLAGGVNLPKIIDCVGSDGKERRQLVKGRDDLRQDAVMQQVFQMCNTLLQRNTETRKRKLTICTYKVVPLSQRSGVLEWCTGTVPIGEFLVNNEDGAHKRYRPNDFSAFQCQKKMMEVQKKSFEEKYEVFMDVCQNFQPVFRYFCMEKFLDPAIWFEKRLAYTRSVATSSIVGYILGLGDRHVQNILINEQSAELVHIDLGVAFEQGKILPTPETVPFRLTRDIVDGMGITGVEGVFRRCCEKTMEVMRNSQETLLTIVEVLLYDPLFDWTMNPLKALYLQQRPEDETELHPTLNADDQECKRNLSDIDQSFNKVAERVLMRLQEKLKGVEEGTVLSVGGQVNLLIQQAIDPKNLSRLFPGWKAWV
# UniProt P51648, sequence (P51648 whole entry, looked up): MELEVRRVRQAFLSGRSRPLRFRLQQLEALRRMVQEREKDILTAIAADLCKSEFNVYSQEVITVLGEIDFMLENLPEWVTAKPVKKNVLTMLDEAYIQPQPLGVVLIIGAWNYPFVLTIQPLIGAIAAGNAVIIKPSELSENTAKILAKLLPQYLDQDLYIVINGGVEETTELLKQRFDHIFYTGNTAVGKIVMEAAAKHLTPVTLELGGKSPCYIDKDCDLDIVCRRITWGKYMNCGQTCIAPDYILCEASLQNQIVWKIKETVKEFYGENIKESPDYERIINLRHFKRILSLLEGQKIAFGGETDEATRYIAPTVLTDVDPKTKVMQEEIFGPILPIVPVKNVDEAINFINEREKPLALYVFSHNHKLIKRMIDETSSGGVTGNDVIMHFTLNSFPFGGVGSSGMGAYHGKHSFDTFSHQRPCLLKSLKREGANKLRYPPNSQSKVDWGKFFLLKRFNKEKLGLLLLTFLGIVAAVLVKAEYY
row,Target,probe-labelled cysteine peptide fold change
1,ATRX_P46100_1242_IKPVTENLVLSSHTGFCQSSGDEALSK (UniProt P46100),-0.15
2,ANKFY1_Q9P2R3_389_TPLHVSIMAGNEYVFSQLLQCK (UniProt Q9P2R3),0.123
3,ALKBH3_Q96Q83_201_CPIIASLSFGATR (UniProt Q96Q83),0.189
4,ANKHD1_Q8IWZ3_1716_GGCNITAIQDVTGAHIDVDK (UniProt Q8IWZ3),0.183
5,AIDA_Q96BJ3_69_IATCLELR (UniProt Q96BJ3),-0.123
6,ALG13_Q9NP73_86_ADLVISHAGAGSCLETLEK (UniProt Q9NP73),-0.211
7,ADNP2_Q6IQ32_220_CNANASSQDALMYHILTSDIHR (UniProt Q6IQ32),0.0714
8,ATM_Q13315_2323_KLDASCAANNPSLK (UniProt Q13315),-0.12
9,ANLN_Q9NQW6_978_CQVNSSVEER (UniProt Q9NQW6),0.153
10,ARFGEF1_Q9Y6D6_1729_QETSSLACGLR (UniProt Q9Y6D6),-0.151
11,ANAPC1_Q9H1A4_1630_LLVPVDVDTNTPCYALLEVTYK (UniProt Q9H1A4),-0.151
12,ANLN_Q9NQW6_1037_INLANCTSR (UniProt Q9NQW6),-0.121
13,ANKRD17_O75179_564_AGADIELGCSTPLMEAAQEGHLELVK (UniProt O75179),0.0101
14,ALDH1B1_P30837_169_TIPMDGQHFCFTR (UniProt P30837),0.00215
15,ALDOA_P04075_178_YASICQQNGIVPIVEPEILPDGDHDLKR (UniProt P04075),0.281
16,ALAD_P13716_75_CVLIFGVPSR (UniProt P13716),0.166

row,Target,probe-labelled cysteine peptide fold change
1,ATP6V1A_P38606_138_WDFTPCK (UniProt P38606),-1.09
2,AIP_O00170_122_HCCGVAQMR (UniProt O00170),-0.267
3,ADK_P55263_160_SLIANLAAANCYKK (UniProt P55263),-0.309
4,ALDH3A2_P51648_226_DCDLDIVCR (UniProt P51648),-0.0334
5,ARHGAP44_Q17R89_193_ADALREEMEEAANRVEICR (UniProt Q17R89),-0.0472
6,APOOL_Q6UXV4_74_TATGCYIGWCK (UniProt Q6UXV4),-0.823
7,AKAP8_O43823_395_IQFACSVCK (UniProt O43823),0.0747
8,ATP5F1A_P25705_244_KLYCIYVAIGQK (UniProt P25705),-1.08
9,ATRX_P46100_235_WCAEGGNLICCDFCHNAFCK (UniProt P46100),0.0337
10,AKR1B1_P15121_304_VCALLSCTSHK (UniProt P15121),-0.547
11,ADAR_P55265_851_CFNTLTNSFQPSLLGR (UniProt P55265),-0.0671
12,ATIC_P31939_575_VVIEACDELGIILAHTNLR (UniProt P31939),0.103
13,ALDH9A1_P49189_267_SPLIIFSDCDMNNAVK (UniProt P49189),0.208
14,ARPC1B_O15143_227_VAWVSHDSTVCLADADKK (UniProt O15143),0.103
15,ACTR3B_Q9P1U1_408_DYEEYGPSICR (UniProt Q9P1U1),0.154
